The sample as a whole holds a higher share of hits than the screen did.
NOMO-1 viab = STK33 inhibitor candidate reducing NOMO-1 cell viability | inhibition, % (no concentration beside the values) | NOMO-1 AML viability, CellTiter-Glo luminescence, 72 h | AID 2330 | hit rate 7.5% among 37,000; in the data active means inhibition above about 80%
PD-1 reversal = activators reversing PD-1 mediated T-cell inhibition; activation, % (concentration not given with the values); AID 2316; primary human CD4 T cells, PD-L1 beads, CellTiter-Glo 96 h; 29,000 tested, under 10 active; call rule not given here;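 further: 0% = median vehicle wells and 100% = positive control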
STK33 kin inh = inhibitors of human STK33 kinase; Q9BYT3; ADP-Glo luminescence, MBP substrate; AID 2322; inhibition, % at 12.5 µM; hit rate 0.44% among 27,000; in the data active means inhibition above about 20%
Target sequence (Q9BYT3 whole entry, looked up): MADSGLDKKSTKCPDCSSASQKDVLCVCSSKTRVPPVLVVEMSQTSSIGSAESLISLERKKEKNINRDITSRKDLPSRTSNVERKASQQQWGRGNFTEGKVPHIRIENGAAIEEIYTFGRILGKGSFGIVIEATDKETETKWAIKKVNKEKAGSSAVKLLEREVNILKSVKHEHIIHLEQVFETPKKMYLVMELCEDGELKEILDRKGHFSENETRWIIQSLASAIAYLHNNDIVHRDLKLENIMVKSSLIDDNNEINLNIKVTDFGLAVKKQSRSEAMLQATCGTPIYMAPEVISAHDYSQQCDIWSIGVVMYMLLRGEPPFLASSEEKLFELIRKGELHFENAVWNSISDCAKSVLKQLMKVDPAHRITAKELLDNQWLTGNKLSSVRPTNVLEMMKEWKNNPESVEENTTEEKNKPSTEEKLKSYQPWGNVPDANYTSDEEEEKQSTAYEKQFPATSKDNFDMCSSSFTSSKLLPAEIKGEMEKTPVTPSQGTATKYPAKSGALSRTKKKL
* = called active by the depositor; . = no result given.

SMILES	NOMO-1 viab	PD-1 reversal	STK33 kin inh
C[C@@H]1CN([C@H](C)CO)C(=O)c2cc(NC(=O)Nc3ccc(C(F)(F)F)cc3)ccc2O[C@H]1CN(C)Cc1ccc(-c2ccccc2)cc1	126*	-8	.
Cc1ccc(S(=O)(=O)N(C)C[C@H]2Oc3ccc(NC(=O)Nc4ccc(C(F)(F)F)cc4)cc3C(=O)N([C@@H](C)CO)C[C@H]2C)cc1	119*	-2	5
c1ccc2c(Cc3c[nH]c4ccccc34)c[nH]c2c1	-10	.	-3
Cc1ccc(S(=O)(=O)N(Cc2cc3cccc(C)c3[nH]c2=O)c2ccccc2)cc1	116*	-3	-1
CCC1=Nc2ccc(Br)cc2C(c2ccccc2)N1CC(=O)NN (stereo not given)	15	0	.
O=C1/C(=C/c2ccc3ccccc3c2)COc2ccccc21	113*	-20	6
CCc1ccccc1NC(=O)CSc1nc2ccc(C(=O)c3ccccc3)cc2[nH]1	12	1	2
COc1cc2c(cc1OC)CN(C(=O)[C@@H]1[C@H]3C(=O)O[C@H](c4ccccc4)[C@H](c4ccccc4)N3[C@H](c3ccc(OCCO)cc3)[C@@]13C(=O)Nc1ccc(C#CC4=CCCCC4)cc13)CC2	.	.	18
C[C@H]1CN([C@@H](C)CO)C(=O)Cc2cc(NC(=O)CCC(F)(F)F)ccc2O[C@H]1CN(C)Cc1ccc(C(=O)Nc2ccccc2N)cc1	139*	-5	.
COc1ccc(Cl)cc1NC(=O)CN(c1cc([N+](=O)[O-])ccc1C)S(C)(=O)=O	20	1	-1
O=C(CSc1nc2sc3c(c2c(=O)n1-c1ccccc1)CCC3)N1CCC(c2noc3ccc(F)cc23)CC1	5	-1	3
CCOC(=O)c1sc2ncn(CC(=O)Nc3ccc(OC)cc3)c(=O)c2c1C	26	-1	-1
Clc1ccc(COc2ccccc2CNc2ncn[nH]2)c(Cl)c1	30	.	1
Cc1n[nH]c(C)c1C(=O)CC1(O)C(=O)N(Cc2ccccc2)c2ccccc21 (stereo not given)	5	2	-1
O=C(Nc1c(Cl)cc(Cl)cc1C(=O)NCc1cccnc1)c1cccc([N+](=O)[O-])c1	-8	2	-1
O=C(O)CCC(=O)c1ccc(-c2ccccc2)cc1	2	.	-2
CC(C)Cn1c(SCC(=O)Nc2ccc(F)cc2F)nc2ccccc2c1=O	26	-1	-3
N/C(CN1CCCCC1)=N\O	-2	-3	.
C[C@H](CO)N1C[C@H](C)[C@H](CN(C)Cc2ccc(C(=O)Nc3ccccc3N)cc2)Oc2ccc(NC(=O)C3CCCCC3)cc2CC1=O	141*	-3	.
C[C@@H]1CN([C@@H](C)CO)C(=O)c2cccc(NC(=O)CCCCCC(=O)Nc3ccccc3N)c2O[C@@H]1CN(C)S(=O)(=O)c1ccc(Cl)cc1	121*	-1	.
C[C@@H]1CN([C@H](C)CO)C(=O)Cc2cc(NC(=O)Nc3ccccc3)ccc2O[C@@H]1CN(C)CC1CCCCC1	104*	1	0
CCn1c2c(c3cc(OCc4ccccc4)ccc31)CCCC2=O	38	1	2
C[C@@H]1CN([C@@H](C)CO)C(=O)c2cccc(NC(=O)c3ccc(-c4nccs4)cc3)c2O[C@@H]1CN(C)Cc1ccccc1	14	-1	.
C[C@H](CO)N1C[C@H](C)[C@@H](CN(C)Cc2ccc(C(F)(F)F)cc2)Oc2c(NC(=O)Nc3ccc(C(F)(F)F)cc3)cccc2C1=O	105*	-4	.
C[C@@H]1CN([C@H](C)CO)C(=O)c2cccc(NC(=O)NC3CCCCC3)c2O[C@@H]1CN(C)Cc1ccc(C(F)(F)F)cc1	29	-1	.
SMILES	NOMO-1 viab	PD-1 reversal	STK33 kin inh
Cc1cccc(NC(=O)CSc2nnc(-c3ccco3)n2-c2ccccc2)c1C	12	.	1
C[C@@H]1CN([C@@H](C)CO)C(=O)Cc2cc(NS(=O)(=O)c3ccc(F)cc3)ccc2O[C@@H]1CN(C)Cc1ccc(C(=O)Nc2ccccc2N)cc1	112*	0	.
C[C@@H]1CN([C@@H](C)CO)C(=O)c2cccc(NC(=O)CCCCCC(=O)Nc3ccccc3N)c2O[C@@H]1CN(C)S(=O)(=O)c1ccc(F)cc1	92*	1	.
O=C(O)CCN1C(=O)c2cccc3c([N+](=O)[O-])ccc(c23)C1=O	.	.	2
C[C@@H]1CN([C@@H](C)CO)C(=O)Cc2cc(NC(=O)Nc3ccc(C(F)(F)F)cc3)ccc2O[C@@H]1CN(C)C(=O)Nc1ccc(F)cc1	115*	-3	1
CC1OC(OC2C(CO)OC(OC(=O)[C@]34CCC(C)(C)CC3C3=CCC5[C@@]6(C)CC[C@H](OC7OC(C)C(OC8OCC(O)(COC9OCC(O)C(OC%10OCC(OC%11OCC(O)(CO)C%11O)C(O)C%10O)C9O)C8O)C(O)C7O)C(C)(C)C6CC[C@@]5(C)[C@]3(C)CC4)C(O)C2O)C(O)C(O)C1O (stereo not given in full)	100*	-3	-10

High-throughput results deposited in PubChem by Broad Institute.
